Bioassay records: PubChem BioAssay, The Scripps Research Institute Molecular Screening Center
PG9 Ab binder – binds the HIV-1 gp120 antibody PG9. TR-FRET gp120-PG9 antibody binding. inhibition, % at 6.7 µM. actives 0.43% (n = 360,000). AID 624416; in the data active means inhibition above about 8.5%
rCAG binder – molecules binding r(CAG) RNA repeats. inhibition, % at 3 µM. r(CAG) RNA repeat, TO-PRO-1 dye displacement fluorescence. actives 1.3% (n = 370,000);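 active means inhibition above the plate cutoff, the mean of all test compounds on that plate plus 3 SD, cut at about 35% in these data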;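 further: 0% = DMSO alone and 100% = 100 µM mitoxantrone as full dye displacement; higher means more dye released from RNA so lower well fluorescence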
HGIII-sPLA2 inh – Blocks human group III sPLA2 activity. QFRET BODIPY PC-A2 liposome hydrolysis, fluorescence. inhibition, % at 12.2 µM. actives 0.56% (n = 370,000). Q9NZ20. AID 743126;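 active means inhibition above mean plus 3 SD of compounds lying within the high and low control bounds, cut at about 19% in these data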;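 further: 0% = median of test compound wells and 100% = no enzyme DMSO wells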
Target sequence (Q9NZ20 whole entry, looked up): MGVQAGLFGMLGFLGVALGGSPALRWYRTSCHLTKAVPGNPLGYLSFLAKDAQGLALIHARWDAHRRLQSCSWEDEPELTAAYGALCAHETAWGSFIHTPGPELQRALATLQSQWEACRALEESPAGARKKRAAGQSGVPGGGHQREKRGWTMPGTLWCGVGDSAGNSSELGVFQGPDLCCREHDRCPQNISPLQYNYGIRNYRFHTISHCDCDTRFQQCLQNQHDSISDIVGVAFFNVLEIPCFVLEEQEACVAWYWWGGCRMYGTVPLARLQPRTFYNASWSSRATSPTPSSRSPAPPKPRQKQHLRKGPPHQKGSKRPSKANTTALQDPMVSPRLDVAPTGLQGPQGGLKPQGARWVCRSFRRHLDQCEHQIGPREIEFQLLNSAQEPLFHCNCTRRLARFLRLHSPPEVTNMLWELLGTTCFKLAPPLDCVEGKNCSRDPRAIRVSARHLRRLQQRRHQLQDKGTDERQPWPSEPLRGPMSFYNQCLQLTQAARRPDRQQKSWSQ
MsrA inhibitor – inhibitors of bovine MsrA | inhibition, % at 15.5 µM | purified bovine MsrA, absorbance read-out | actives 0.75% (n = 360,000); in the data active means inhibition above about 4.5%;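 further: 0% = vehicle wells with enzyme and 100% = reference inhibitor wells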
MsrA act – activators of bovine methionine sulfoxide reductase A. activation, % at 10.6 µM. actives 0.3% (n = 360,000). purified bovine MsrA, absorbance read-out. AID 602163; in the data active means activation above about 7.5%;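 further: 0% = vehicle and 100% = reference activator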
sPLA2 confirm – human GIII-sPLA2 inhibition, confirmation; shares compounds with HGIII-sPLA2 inh; recombinant hGIII-sPLA2, BODIPY PC-A2 QFRET fluorescence; inhibition, % at 12.2 µM; actives 34% (n = 2,000);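 active means mean inhibition across triplicates above the hit cutoff set in the earlier primary screen, cut at about 19% in these data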;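 further: 0% = enzyme with DMSO and 100% = DMSO wells lacking enzyme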
BODIPY interf – 535nm fluorescence interference, HGIII-sPLA2 counter-screen | shares compounds with HGIII-sPLA2 inh | BODIPY FL product fluorescence interference, QFRET | inhibition, % at 12.2 µM | actives 8.5% (n = 2,000);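 active means average inhibition above the solvent-only control mean plus 3 SD, cut at about 6% in these data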;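 further: 0% = DMSO with substrate plus product and 100% = DMSO with substrate alone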
535nm interf DR – 535nm optical interference dose response, HGIII-sPLA2 counter-screen; shares compounds with HGIII-sPLA2 inh; BODIPY FL product fluorescence interference, cell-free; IC50, µM; 240 tested, under 10 active; AID 743455;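 active means IC50 at or below 10 µM; inactive means IC50 above 10 µM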
An asterisk follows results filed as active; . = no result given; ! = not confirmed by another sample. This is a sample that favours compounds with a hit; in the whole collection about 3.2% have one here.

SMILES | PG9 Ab binder | rCAG binder | HGIII-sPLA2 inh | MsrA inhibitor | MsrA act | sPLA2 confirm | BODIPY interf | others
Nc1ccccc1C(=O)OCC(=O)c1ccc2c(c1)OCCO2 | 4 | 4 | -4 | 3 | -1 | . | .
CCC(C)N1C(=O)/C(=C\c2cc3c4c(c2)CCCN4CCC3)C(=O)NC1=S (centres undefined) | 0 | 24 | 22* | 2 | -2 | 33* | 5 | 535nm interf DR=>122
BrCC(Br)(Br)Br | -1 | 0 | 3 | 1 | -2 | . | .
C=CCn1c(O)c(C(C)=NCCCN(C)C)c(=O)[nH]c1=O | 0 | -2 | 0 | 0 | -2 | . | .
CCCCn1c(=O)c(C(=O)Nc2ncccc2C)c(O)c2ccccc21 | 0 | 5 | 20* | 2 | -2 | -8 | -17
COc1cc(CC(C)N)c(OC)cc1I (centres undefined) | -1 | 5 | 24*! | 0 | 1 | 6 | -12
COc1cc2c(cc1OC)-c1c(OC)c(OC)cc3c1[C@H](C2)N(C)CC3 | -9 | -3 | -8 | 0 | 5 | . | .
FC(F)(F)c1ccc(NC2=NCCCS2)cc1 | 0 | 4 | 4 | 0 | 0 | . | .
O=C1CN(C(=O)COC(=O)Cc2ccccc2)c2ccccc2N1 | -1 | -3 | 1 | 0 | -2 | . | .
NNCc1ccccc1 | 0 | 2 | 20*! | 1 | -6 | -1 | -4
Cc1cccc(N=Nc2ccc(N(C)C)cc2)c1 | -2 | 4 | 20* | 1 | -3 | 27* | 4
O=C(CNCc1c(F)cccc1F)N1CCC2(CC1)OCCO2 | . | 0 | 3 | . | . | . | .
COc1ccc(CN2C(=O)NC(=O)/C(=C\c3cccc(OC)c3OC)C2=O)cc1 | 0 | 18 | -1 | -2 | -4 | . | .
CCCOC(=O)c1ccc(-[n+]2c(-c3ccccc3)cc(-c3ccccc3)cc2-c2ccccc2)cc1 | 0 | 13 | 26* | 2 | -5 | 15 | -44
O=c1[nH]c(O)c(/C=C2/C=CC(c3cc(Cl)ccc3Cl)=N2)c(=O)[nH]1 | 0 | 16 | 20* | 0 | -5 | 17 | 2
CN(C)c1ccc(/C=C/[N+](=O)[O-])cc1 | -24 | 5 | 23* | 1 | -4 | 12 | 2
CCCCn1c(=O)c(C(=O)NCc2ccccc2Cl)c(O)c2ccccc21 | 1 | -2 | 1 | 0 | -1 | . | .
Nc1cncc(C(=O)O)c1 | 2 | -3 | 21*! | 1 | -13 | -2 | -8
C[C@@H]1CN([C@@H](C)CO)C(=O)CCCn2nncc2CO[C@@H]1CN(C)C(=O)Oc1ccccc1 | 0 | 1 | 6 | 0 | -2 | . | .
COc1ccccc1CCNC1CCCC(C)C1 (centres undefined) | 1 | 3 | 23* | 0 | -3 | 0 | -17
C/C(=N\N1CCN(C)CC1)c1c(O)[nH]c(=O)[nH]c1=O | -1 | 0 | 20* | 1 | -2 | 0 | -6
